The values below come from PubChem BioAssay (NCI).

About 83,000 compounds went through this panel and 20% of them were active in at least one assay; those are over-represented in the sample as a whole.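 Negative percent growth values reflect cell death: -40 means 40% of the cells present at the start died, and -100 means all died.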 Values without a mark were called inactive. Calls of active or inactive are those of the source. Rule for the calls: active = growth percent below 10; inactive = the rest.

Common to all, as to test: NCI-60 one-dose screen, 48 h (100 = growth as untreated, 0 = no growth, -100 = all killed)
Common to all, as to conditions: 10 µM unless noted

Assay [1] has as its system NCI-H23 lung.
Assay [2] concerns NCI-H226 lung.
The subject of assay [3] is NCI-H322M lung.
The test system of assay [4] is HOP-62 NSCLC.
The test system of assay [5] is NCI-H460 lung.
Assay [6] relates to HOP-92 NSCLC.
Assay [7] has as its system NCI-H522 lung.
Assay [8] has as its system A549/ATCC NSCLC.
Assay [9] concerns 786-0 renal.
The test system of assay [10] is COLO 205 colon.
Assay [11] concerns DU-145 prostate.
For assay [12], the system named is K-562 leukemia.
Assay [13] has as its system MALME-3M melanoma.
The subject of assay [14] is MDA-MB-231 breast.
The subject of assay [15] is RXF 393 renal.
Assay [16] has as its system SF-268 CNS.
The test system of assay [17] is SF-295 CNS.
Assay [18] concerns SF-539 CNS.
In assay [19] the test system is UACC-257 melanoma.
In assay [20] the test system is M14 melanoma.

With `Cc1ccc(C2=Nc3c(N)nc(N)nc3NC(c3cccc(Nc4ccnc5cc(C(F)(F)F)ccc45)c3)C2)cc1` (stereo not given), the growth is 39.4% in assay [1]; 80.7% in assay [2]; 54.8% in assay [3]; 34.1% in assay [4]; 11.7% in [5]; 28.3% in assay [6]. For the same molecule, the growth in [7] is 11.9%; in assay [8], 30.1%; in assay [9] it was 20.9%; in assay [10], 7.09% (active); in [11], 46.6%; in assay [12], 8.46% (active). For the same molecule, the growth in assay [13] was 39.1%; in assay [14] it was 34.8%; in assay [15], 23.6%; in assay [16] it was 29.7%; in assay [17], 15.8%; in [18], 40.3%. Moreover, the growth in assay [19] is 62.3%; in assay [20] it was 11.1%.

Consider `CCN1CCN(c2cc(C(=O)Nc3cccc(Nc4ccc5c(OC)cccc5n4)c3)cc(C(F)(F)F)c2)CC1`, for which the growth was 44.5% in assay [1]; 45.1% in [2]; 26.2% in assay [3]; 5.17% (active) in [4]; -48.7% (active) in assay [5]; -3.85% (active) in [6]. For the same molecule, the growth in [7] was -45.2% (active); in assay [8], 21.1%; in assay [9] it was -70.1% (active); in [10], -77.1% (active); in assay [11], 23.3%; in assay [12], -29.8% (active). For the same molecule, the growth in [13] is -59.6% (active); in assay [14] it was 9.58% (active); in [15] it was 17.3%; in assay [16] it was 32.8%; in [17], 14%; in assay [18], 19.5%. The growth in assay [19] was -40.3% (active); in assay [20] it was -41.9% (active).

Turning to `[2H]C([2H])([2H])Oc1ccc(/C=C/C(=O)/C=C(O)/C=C/c2ccc(OC([2H])([2H])[2H])c(OC([2H])([2H])[2H])c2)cc1OC([2H])([2H])[2H]`, the growth in [1] was 34.3%; in [2], 70.6%; in assay [3], 103%; in [4], 47.7%; in assay [5] it was 46.7%; in assay [6] it was 72.7%. Besides, the growth in assay [7] was 14.8%; in [8], 32.4%; in [9], 48.9%; in assay [10], 30.4%; in [11] it was 59%; in assay [12], 17.6%. Further, the growth is 79.2% in [13]; 72% in [14]; 59.4% in assay [15]; 67.2% in [16]; 39.5% in [17]; 65.8% in assay [18]. Also, the growth was 84% in assay [19] and 52.5% in assay [20].

For the molecule `O=[N+]([O-])c1ccc(N/N=C\c2cc(Cl)ccc2O)nc1`, the growth in assay [1] is 32.7%; in assay [2], 100%; in assay [3], 30.4%; in [4] it was 45.6%; in assay [5] it was 12.8%; in assay [6], 59.7%. In addition, the growth in [7] was 31.3%; in [8], 50.4%; in assay [9], 34%; in assay [10], 50.1%; in assay [11] it was 39.4%; in [12], 17.8%. Also, the growth in assay [13] was 25.6%; in [14] it was 48.8%; in assay [15], 50.2%; in assay [16], 33.3%; in assay [17], 29.9%; in assay [18] it was 29.8%. Besides, the values for the growth in assay [19] and in assay [20] were 30.2% and 17.1%, respectively.

As to `CC/C(=C(/c1ccc(Cl)cc1)c1ccc(OCCCN(C)C)cc1)c1ccc(OC)cc1`, the growth in [1] was 78.6%; in assay [2], 104%; in assay [3], 67.5%; in assay [4], 99.1%; in assay [5], 5.32% (active); in [6], 49.8%. The growth in assay [7] is 87.3%; in assay [8] it was 49.8%; in assay [9], 57.9%; in [10] it was -65.3% (active); in [11] it was 85.7%; in [12] it was -27.4% (active). The growth in assay [13] is 74.1%; in [14], 76.3%; in [15], 53.1%; in assay [16], 84.2%; in [17], 88.5%; in [18] it was 82.8%. The growth in [19] is 84.7%; in assay [20], 32.8%.

On to `C/C=C(/C)C(=O)O[C@@H]1CC(C)(C)CC2C34OC(=O)[C@@]21CC[C@@]3(C)[C@]1(C)CCC2C(C)(C)C(=O)CC[C@]2(C)C1C[C@@H]4O` (stereo not given in full), for which the growth in [1] was 73.5%; in assay [2], 58.6%; in [3] it was 70.2%; in assay [4], 74.3%; in assay [5], 42.4%; in assay [6], 2.1% (active). Besides, the growth was 72.1% in [7]; 63.1% in [8]; 74.7% in assay [9]; 56.1% in [10]; 77.9% in assay [11]; 28.8% in assay [12]. Besides, the growth in [13] was 85%; in [14] it was 58.4%; in assay [15], 76%; in assay [16], 73.4%; in assay [17], 78.4%; in [18], 52.1%. Also, the growth is 64.6% in assay [19] and 52.4% in assay [20].

Regarding `Cn1nc(-c2ccc(Cl)cc2)nc2c(=O)n(C)c(=O)nc1-2`, the growth in assay [1] is -45% (active); in assay [2], -51.4% (active); in assay [3], -68.5% (active); in assay [4], -72.9% (active); in assay [5], 0.75% (active); in assay [6], -28.9% (active). Further, the growth in [7] was -75.4% (active); in assay [8], -25.2% (active); in assay [9], -82.2% (active); in assay [10] it was -90.6% (active); in assay [11] it was -97.5% (active); in assay [12], -52.7% (active). Moreover, the growth in [13] was -90.1% (active); in assay [14] it was -24.9% (active); in assay [15], -30.8% (active); in assay [16] it was -19.8% (active); in [17], -29.6% (active); in [18], -99.2% (active). Besides, the growth was -83.4% (active) in assay [19] and -91.9% (active) in assay [20].

For `CNC(=O)c1cc(Oc2cccc3nc(NC(=O)Nc4ccc(F)cc4F)ccc23)ccn1`, the growth in assay [1] is 42.7%; in assay [2], 49.7%; in assay [3], 33%; in assay [4], 0.65% (active); in assay [5], 13.7%; in [6], 41.4%. Further, the growth in assay [7] is 46%; in assay [8], 8.57% (active); in assay [9] it was -48.7% (active); in assay [10] it was 37.9%; in [11] it was 30%; in assay [12] it was 42%. Moreover, the growth was -21.2% (active) in assay [13]; 60.1% in assay [14]; 1.54% (active) in assay [15]; 48.1% in assay [16]; 55.6% in [17]; -18.9% (active) in assay [18]. Further, the growth is 56.3% in [19] and 19.3% in [20].
